Results reported in PubChem BioAssay AID926 (National Center for Advancing Translational Sciences (NCATS), 2007).
Values joined by “and” are separate entries in the source; they are usually repeats but may differ in a detail not shown here. Equal values may be shown once. About 350 (0.48%) of roughly 73,000 compounds were called active. Roughly 17% stayed inconclusive and do not appear here. Calls follow the shape of the dose curve; as a rule, active = well fitted activation curve with a large enough effect in the main read-out, with a control signal flat (not every such curve was filed as active); inconclusive = small, poorly fitted or top-dose-only effect, or a change in a side signal; inactive = no such curve, though single readings can be large or run the other way; reference of the percent scale not stated here. Only a selection was taken, and actives are over-represented in it overall.

Experiments:
[1] = qHTS Assay for Agonists of the Thyroid Stimulating Hormone Receptor; settings: HEK293-CNG-TSHR cells, membrane potential dye, cAMP; measured here: parental cells max response
Description: (§1) NIH Chemical Genomics Center [NCGC]
(§2) NIH Molecular Libraries Screening Centers Network [MLSCN]
(§3) PI Name: Dr. Marvin Gershengorn, NIH
(§4) Thyroid Stimulating Hormone Receptor
(§5) TSH is an alpha/beta heterodimeric glycoprotein hormone secreted from the anterior pituitary gland which belongs to the glycoprotein hormone family. The actions of TSH are mediated by a seven-transmembrane receptor, which upon TSH binding couples preferentially to the G-alpha (s) protein (Gs), resulting in activation of adenylate cyclase and increase in cyclic adenosine 3', 5' monophosphate (cAMP). The TSH receptor (THSR) is mainly expressed in thyroid follicular cells and regulates their growth and function. Recombinant TSH is used to activate TSHR in patients with thyroid cancer receiving thyroid hormone suppression therapy and to screen for residual tumor after surgery, but it is expensive and must be administered intramuscularly. An orally active small molecule TSHR agonist would serve as an invaluable research tool for studying TSHR pharmacology and physiology, and would have multiple advantages in therapeutic settings. However, no selective small molecule agonist of the TSH receptor exists, and no small molecule screen for TSHR agonists has ever been reported.
(§6) This cell based assay utilized a cyclic nucleotide gated ion channel (CNG) as a biosensor for cAMP induction by potential TSHR agonists.
(§7) HEK 293 cells stably expressing the TSHR as well as a modified CNG were purchased from BD biosciences. Stimulation of cAMP production causes the CNG to open and subsequent membrane depolarization to occur. A fluorescent membrane potential dye (BD biosciences) was utilized to detect cAMP stimulation in TSHR cells.
(§8) The cells were maintained in DMEM medium (Invitrogen) containing 10 % FBS (Hyclone), 100 units/ml Penicillin, 100 ug/ml Streptomycin (Invitrogen), and 250 ug/ml Geneticin (Invitrogen) and 1 ug/ml Puromycin (Invitrogen) at 37C in 5% CO2. HEK 293 cells expressing CNG but without TSHR (parental cells) were used in concert to control for compounds signaling through endogenous receptors and targets of HEK 293 cells.
(§9) NCGC Assay Protocol Summary:
(§10) High Throughput Screening. Freshly passaged cells (TSHR or parental) were dispensed into 1536-well assay plates at 4 ul/well in DMEM containing phenol red (Invitrogen), 10% FCS (Hyclone), and 100 units/ml Penicillin, 100 ug/ml Streptomycin (Invitrogen) and incubated at 37 C with 5% CO2 for 20 to 36 hrs before the robotic screening. The screen was initiated by addition of 4 ul/well membrane potential dye containing 100 uM RO 20-1724 (Sigma Aldrich), followed by 60 min incubation at room temperature to allow for dye equilibration across the cell membrane. 23 nl/well compound or control was then added to the assay plates, which were incubated for additional 30 min before reading a Envision fluorescence plate reader (Perkin Elmer) in bottom-read mode for fluorescence intensity (emission at 590 nm).
(§11) Keywords: Thyroid-stimulating hormone TSH, TSHR, TSHR agonist, quantitative high throughput screening, qHTS, HTS, probe identification, CNG, cAMP, cyclic nucleotide gated ion channel PubChem

[2] = target: Thyrotropin receptor (Homo sapiens) (UniProt P16473); assay: as above; settings: HEK293-CNG-TSHR cells (CNG channel as cAMP sensor), membrane potential dye, cAMP; series mostly up to 57.1 µM
Description: as §1, §2, §3, §4, §5, §6, §7, §8, §9, §10, §11
Potency is read from the fitted curve at half-maximal effect.

Thyrotropin receptor (Homo sapiens), sequence (P16473 whole entry, looked up): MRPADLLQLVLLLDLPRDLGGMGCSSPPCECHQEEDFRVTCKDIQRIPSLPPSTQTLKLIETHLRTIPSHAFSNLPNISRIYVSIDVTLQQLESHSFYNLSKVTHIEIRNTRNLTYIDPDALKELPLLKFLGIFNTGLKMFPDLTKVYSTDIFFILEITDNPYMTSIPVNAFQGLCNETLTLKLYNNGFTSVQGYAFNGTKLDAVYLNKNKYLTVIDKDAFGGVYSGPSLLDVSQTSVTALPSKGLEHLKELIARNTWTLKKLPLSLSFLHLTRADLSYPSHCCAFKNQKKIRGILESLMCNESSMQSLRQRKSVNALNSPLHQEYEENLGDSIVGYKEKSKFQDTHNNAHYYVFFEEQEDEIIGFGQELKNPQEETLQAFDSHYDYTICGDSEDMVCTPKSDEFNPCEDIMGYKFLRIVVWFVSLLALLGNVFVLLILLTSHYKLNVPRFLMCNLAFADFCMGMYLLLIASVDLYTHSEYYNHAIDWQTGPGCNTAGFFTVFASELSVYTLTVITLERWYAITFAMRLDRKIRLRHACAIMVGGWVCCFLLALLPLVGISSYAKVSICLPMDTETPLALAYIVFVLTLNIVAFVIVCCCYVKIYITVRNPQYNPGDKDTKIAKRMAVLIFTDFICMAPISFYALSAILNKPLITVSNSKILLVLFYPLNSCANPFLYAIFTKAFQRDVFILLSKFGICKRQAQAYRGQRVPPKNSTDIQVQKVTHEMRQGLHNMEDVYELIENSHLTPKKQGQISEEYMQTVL

Compound | activation [1] | activation [2] | Potency [2]
O=P(c1cccs1)(c1cccs1)c1cccs1 | 29% | – | 0.631 µM (active)
CCc1ccc(-c2nnn(Cc3nn[nH]n3)n2)cc1 | 16% | – | inactive
O=C(CSc1nc2c(cnn2-c2ccc(F)cc2)c(=O)[nH]1)N1CCCCCC1 | 1.57% | – | inactive
O=C(COc1ccccc1)NCc1ccc2c(c1)OCO2 | 27.1% | – | inactive
O=C(O)CCC(=O)N(Cc1cccs1)Cc1cccs1 | 4.58% | – | inactive
COc1ccc(-c2cc(C(=O)NC(C(=O)O)C(C)C)c(C)o2)cc1OC (stereo unspecified) | 6.63% | – | inactive
c1nc(COc2nsnc2N2CCOCC2)cs1 | -7.01% | – | inactive
CN1CCN(c2ncc3nc(-c4ccc(Cl)cc4)c(=O)n(-c4ccccc4)c3n2)CC1 | -23% | – | inactive
O=C(c1cccs1)N1CCN(Cc2ccc3c(c2)OCO3)CC1 | -2.72% | – | inactive
Cc1ccc(C(=O)N2CCN(C3CCCCC3)CC2)s1 | -11.9% | – | inactive
COC(=O)CSC1=C(C#N)C(c2ccccc2OC)C(C(=O)OC)C(=O)N1 (stereo unspecified) | -3.31% | -3.47% [at 11.4 µM] (inactive) | –
CC(=O)OCC1OC(C#CCCCc2ccccc2)C=CC1OC(C)=O (stereo unspecified) | -0.905% | 0.607% [at 11.4 µM] (inactive) | –
COc1ccc(-c2n[nH]c(C)c2-c2ccc(OC)c(OC)c2)c(O)c1 | 11.3% | – | 5.01 µM (active)
CC(=O)Nc1cc2ccc(OC(C)=O)cc2oc1=O | -10.5% | – | inactive
CCOC(=O)c1cnc(-n2nc(C)cc2C)nc1-n1nc(C)cc1C | 1.88% | – | 3.16 µM (active)
COC(=O)[C@@H]1CC[C@H](C)[C@@H](c2ccc(C)cc2)N1C(=O)c1ccc(/C=N\OC[C@@H](O)COCc2ccco2)cc1 | 44.4% | 16.9% [at 11.4 µM] (inactive) | –
C=C(C)COc1ccc(-c2n[nH]c(C)c2-c2ccccc2OC)c(O)c1 | 8.35% | – | 31.6 µM (active)
COc1ccc(OC)c(NC(=O)CC(Cc2ccccc2OC)C(=O)O)c1 (stereo unspecified) | 9.66% | – | inactive
Cc1ccc2nc(CC(=O)c3ccc4ccccc4c3)c(=O)[nH]c2c1 | 22.3% | 4.8% [at 11.4 µM] (inactive) | –
O=C1C(c2[nH]c3ccccc3c2O)=Nc2ccccc21 | -17.9% | – | inactive
C[C@@H]1O[C@@H](O[C@@H]2[C@@H](O)[C@H](OCCc3ccc(O)c(O)c3)O[C@H](CO[C@@H]3O[C@H](CO)[C@@H](O)[C@H](O)[C@H]3O)[C@H]2OC(=O)/C=C/c2ccc(O)c(O)c2)[C@H](O)[C@H](O)[C@H]1O | 23.7% | – | inactive
Cc1ccc(C(=O)Nc2nnc(-c3ccncc3)s2)o1 | -13.3% | – | inactive

Compound | activation [1] | activation [2] | Potency [2]
CN1CCN(Cc2c(O)ccc3c2oc(=O)c2ccccc23)CC1 | 13.2% | – | inactive
CCOC(=O)c1cnc2sccn2c1=O | 5.11% | – | inactive
O=C(c1ccccc1)c1ccc2nc(N3CCCCC3)c3nncn3c2c1 | 3.47% | – | inactive
CCOC(=O)N/N=C1/C[C@@H](O)[C@@H](O)[C@@H]2[C@@H]3C(=O)N(CC)C(=O)[C@H]3CC[C@H]12 | 2.56% | 5.56% [at 11.4 µM] (inactive) | –
CO[C@@H]1COC(=O)C/C=C\[C@H](C)[C@@H](NS(=O)(=O)c2ccc(C)cc2)COC(=O)C/C=C\[C@@H]1C | 2.07% and 4.9% | -0.576% [at 11.4 µM] (inactive) and -0.527% [at 11.4 µM] (inactive) | –
COC(=O)[C@@H]1CC[C@H](C)[C@@H](c2ccc(C)cc2)N1C(=O)c1ccc(/C=N\O[C@@H](C)c2cn([C@H](CO)Cc3ccccc3)nn2)cc1 | 9.66% and 5.24% | 0.181% [at 11.4 µM] (inactive) and 4.03% [at 11.4 µM] (inactive) | –
CN1CCN(Cc2nc3c(c(=O)n(C)c(=O)n3C)n2Cc2cccc3ccccc23)CC1 | 2.12% | – | inactive
CC1(C)OC(C(O)(c2ccccc2)c2ccccc2)C(C(O)(c2ccccc2)c2ccccc2)O1 (stereo unspecified) | 25.8% | 15.4% [at 11.4 µM] (inactive) | –
O=C(O)CS(=O)c1ccc2c3c(cccc13)C(=O)c1ccccc1-2 (stereo unspecified) | -9.79% | -5.26% [at 11.4 µM] (inactive) | –
c1ccc(COc2nsnc2N2CCOCC2)cc1 | 27.1% | – | 31.6 µM (active)
COc1ccc(-c2nnc(SC(=O)N3c4ccccc4Sc4ccccc43)o2)cc1 | -13.7% | -19.2% [at 11.4 µM] (inactive) | –
Cn1cccc1C(=O)N1CCC[C@@]2(CCN(Cc3nccs3)C2)C1 | 1.41% | – | inactive
Cc1ccc(NC(=O)N2CCC(C(=O)NCc3ccc(F)cc3)CC2)cc1 | -2.62% | – | inactive
O=C1[C@H]2[C@H]3[C@H](O)[C@H](O)C/C(=N/OCc4ccccc4)[C@H]3CC[C@@H]2C(=O)N1Cc1ccccc1 | -2.25% | -22.5% [at 11.4 µM] (inactive) | –
Cc1nc2cnc(N3CCNCC3)nc2n(CCc2ccccc2)c1=O | 9.57% | – | inactive
CO[C@@H]1COC(=O)[C@H](Cc2ccccc2)NC(=O)C/C=C\[C@@H](C)[C@H](OC)COC(=O)[C@@H](C)NC(=O)C/C=C\[C@H]1C | 8.45% and -4.16% | -6.09% [at 11.4 µM] (inactive) and -4.32% [at 11.4 µM] (inactive) | –
N#Cc1cccc(CSc2nnc(CCCO)n2-c2ccccc2)c1 | -1.39% | – | inactive
CC(c1ccccc1)n1c(NCCCn2ccnc2)nc2c1c(=O)[nH]c(=O)n2C (stereo unspecified) | 2.43% | – | inactive
COC(=O)C1(C)C=CCN1C(=O)c1ccccc1 (stereo unspecified) | 22% | – | inactive
CCC(C)n1[nH]c(=O)c2c(C)cc(C)nc21 (stereo unspecified) | 14.5% | – | inactive
COC(=O)[C@@]1(Cc2ccc(F)cc2)[C@H]2c3cc(C(=O)N4CCCC4)n(C[C@H](O)CO)c3C[C@H]2CN1C(=O)c1ccccc1 | 12.9% | – | inactive
